Bioassay records as filed in PubChem.
Cruzain inh Det – qHTS Assay for Promiscuous and Specific Inhibitors of Cruzain (with detergent) | purified cruzain, Z-FR-AMC fluorescence, 0.01% Triton | 200,000 tested, 0.43% active | Cruzipain (Trypanosoma cruzi), P25779 | Potency, µM, inactives show max response, negative = inhibition, hits mostly inhibitors;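 also: plate controls were neutral wells for no effect and buffer without enzyme for full effect; nearly all actives have a fitted effect of over 40% in size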
Target sequence (P25779 123-467 limits assumed): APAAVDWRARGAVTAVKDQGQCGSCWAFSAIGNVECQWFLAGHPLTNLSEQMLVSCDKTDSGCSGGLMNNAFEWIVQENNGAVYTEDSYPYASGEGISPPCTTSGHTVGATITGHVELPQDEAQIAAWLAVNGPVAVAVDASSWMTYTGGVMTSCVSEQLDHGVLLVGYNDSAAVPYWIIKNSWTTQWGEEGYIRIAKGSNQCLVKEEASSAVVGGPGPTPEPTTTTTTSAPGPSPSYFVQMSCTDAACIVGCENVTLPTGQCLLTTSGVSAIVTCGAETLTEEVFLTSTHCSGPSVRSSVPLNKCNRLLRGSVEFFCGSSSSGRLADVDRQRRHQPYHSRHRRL
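Cysteine protease activity tested under reducing, mildly acidic conditions (100 mM sodium acetate pH 5.5, 5 mM DTT) plus 0.01% Triton X-100. Cruzain 1.5 nM; substrate Z-FR-AMC 2 uM; 15 min compound preincubation at room temperature.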
Cruzain inh noDet – qHTS Assay for Promiscuous and Specific Inhibitors of Cruzain (without detergent) | Cruzipain (Trypanosoma cruzi), P25779 | purified cruzain, Z-FR-AMC fluorescence, no detergent | Potency, µM, for inactives: max response, negative = inhibition, actives largely listed as inhibitors | 200,000 tested, 2.3% active | AID 1476, 2009;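 also: plate controls were enzyme without inhibitor for no effect and buffer without enzyme for full effect; nearly all actives have a fitted effect of over 40% in size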
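Detergent-free condition (0.00005% Triton X-100) in acetate buffer pH 5.5 with DTT. 1.5 nM enzyme and compound were pre-mixed 15 min, then 2 uM Z-FR-AMC substrate added; reaction progress from fluorescence change between first and third reads (60 s).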
Starred values were filed as active, the others as inactive; ? = inconclusive. Sampled rows, rich in hits. Any-hit rate of the full collection: about 2.6%. Calls follow the shape of the dose curve; as a rule, active = well fitted curve in the direction sought with a large enough effect; inconclusive = small, poorly fitted or top-dose-only effect, or another doubt; inactive = no such curve, though single readings can be large; an effect the other way counts as inactive or inconclusive. Potency is read from the fitted curve at half-maximal effect.

SMILES	Cruzain inh Det	Cruzain inh noDet
O=C(NCc1ccccc1Cl)c1cnc2sc(N3CCCCC3)nn2c1=O	2%	0%
O=C(Nc1nc(-c2ccccc2)c(C(=O)c2ccccc2)s1)c1ccc(S(=O)(=O)N2CCCCC2)cc1	-5%	7.9µM*
COC1=CC(=O)OC(CCc2ccccc2)C1 (configuration not stated)	-1%	2%
Clc1nc2ccccc2cc1/C=N/Nc1nc2ccccc2[nH]1	28µM*	?
Nc1c(C(=O)NCCc2ccccc2)nnn1CC(=O)Nc1ccc(Cl)cc1	-1%	25µM*
N#Cc1c(NC(=O)c2ccccc2)sc2c1CCCCC2	-10%	-1%
CCOCCn1cnc2sc(C(=O)Nc3ccccc3C(=O)OC)c(C)c2c1=O	2%	4%
COc1ccccc1C(=O)NNC(=S)NC(=O)c1sc2ccccc2c1Cl	8%	10µM*
COc1ccc(/C=C/c2nnc(NC(=O)COc3ccc(C)cc3)s2)cc1	-3%	?
COC(=O)c1c(-c2ccc(C)cc2)csc1NC(=S)NC(=O)c1ccc(F)cc1	-2%	13µM*
Cc1cc(C)c(NC(=O)C2CCN(S(=O)(=O)c3c(C)noc3/C=C/c3ccccc3F)CC2)c(C)c1	-1%	6%
O=C(NCc1ccc2c(c1)OCO2)C1CCN(S(=O)(=O)N2CCCCC2)CC1	-3%	-1%
CC1Cc2ccccc2N1c1ncnc2c1nnn2Cc1ccccc1Cl (configuration not stated)	-21%	25µM*
CCCCC/C=C\C/C=C\C/C=C\C/C=C\CCCCCC(=O)NCC(=O)O	-6%	3%
Cc1cccc(C(=O)Nc2ccc3nc(SCC(=O)N4CCc5ccccc54)sc3c2)c1	-1%	?
CSCCC(NS(=O)(=O)c1ccc2c(c1)oc(=O)n2C)C(=O)NCc1ccc(F)cc1 (configuration not stated)	0%	-4%
COc1cc(CN(C(=O)c2ccccc2[N+](=O)[O-])c2ccccn2)cc(OC)c1OC	-3%	12%
COC(=O)c1sc(NC(=O)C2c3ccccc3Oc3ccccc32)c(C(=O)OC)c1C	-3%	10µM*
CCS(=O)(=O)N1Cc2ccccc2CC1C(=O)Nc1nccs1 (configuration not stated)	7%	-5%
CNc1nc(OCC(F)(F)F)nc(N2CCOCC2)n1	3%	-3%
O=C(CN(c1cccc(C(F)(F)F)c1)S(=O)(=O)c1ccc(Cl)c([N+](=O)[O-])c1)NCc1ccccc1	-7%	8%
Cc1cccc(C2=NN(c3ccccc3)[C@@H](C(=O)N3CCOC3=O)[C@@H]2c2ccc([N+](=O)[O-])cc2)c1	3%	?
Cc1ccc(C2=Nc3ccccc3N(CC(=O)NCc3ccccc3Cl)C(=O)C2)cc1C	-10%	25µM*
COc1c(C(C)(C)C)cc([N+](=O)[O-])c(C)c1[N+](=O)[O-]	-3%	-5%
Cc1ccc(CSc2nc(-c3cccs3)ccc2C#N)cc1	-3%	25µM*
SMILES	Cruzain inh Det	Cruzain inh noDet
O=C(Nc1ccc(N2CCCC2)cc1)c1ccccc1F	-10%	20µM*
Cc1nc2cc(C(=O)OCC(=O)NC34CC5CC(CC(C5)C3)C4)ccc2n1-c1ccccc1	-7%	-10%
C/C(=N/Nc1ccc2ccccc2n1)c1ccccc1O	-2%	-10%
COc1ccc(N2CCN(Cc3cc(=O)oc4cc(-c5ccccc5)c(O)cc34)CC2)cc1	0%	?
C1CCN2C[C@@H]3C[C@@H](CN4CCCC[C@H]34)[C@H]2C1	-2%	-5%
CCOC(=O)c1sc(NC(=O)/C=C/c2ccccc2)nc1C	-1%	25µM*
Cc1ccc(Cl)cc1NC(=O)c1oc2ccc(S(=O)(=O)N3CCC4(CC3)OCCO4)cc2c1C	0%	13%
COc1ccc2cc3cc(C(=O)NCc4ccco4)oc3nc2c1	-8%	6%
CCCC(C(=O)NCc1ccccc1)N(C(=O)Cn1nnc(-c2cccs2)n1)c1ccc2c(c1)OCCO2 (configuration not stated)	1%	20µM*
Cc1ccc(-c2cc(-c3ccccc3O)nc(N/N=C/c3cccnc3)n2)cc1	3%	25µM*
COc1ccc(-c2cnc(-c3cccnc3)o2)cc1	-6%	-7%
O=C(COc1cc(O)c2c(=O)cc(-c3ccccc3)oc2c1)c1ccccc1	-2%	?
Cc1ccccc1OCc1nc(-c2ccc(NC(=O)c3ccco3)cc2)no1	-5%	2%
COCCNC(=O)CSc1nc(-c2ccccc2)[nH]c1-c1ccc(OC)cc1	-1%	-13%
CCOc1ccc(C2=C(C=C(C#N)C#N)C(c3ccccc3)c3ccccc3O2)cc1 (configuration not stated)	-4%	10µM*
COCCNC(=O)C1CCN(Cc2cc3ccccc3n2Cc2ccc(C)cc2)CC1	-1%	2%
COC(=O)c1cc(NC(=O)[C@H](CCS(C)(=O)=O)N2Cc3ccccc3C2=O)cc(C(=O)OC)c1	-1%	?
COc1cccc(/C=N/NC(=O)c2ccc(CN3c4cccc5cccc(c45)S3(=O)=O)cc2)c1	-6%	20µM*
O=C(COC(=O)CCSc1ccccc1)Nc1ccc(F)cc1Cl	?	-12%
CCCCCC(=O)Nc1nc(C)c(-c2csc(Nc3ccccc3OCC)n2)s1	1%	7.9µM*
COc1ccc(-c2cc(C(C)=O)c(C)n2CCC(=O)Nc2cc(Cl)ccc2C)cc1	-1%	8%
CCCCCCC(=O)N=Nc1c(O)[nH]c2ccc([N+](=O)[O-])cc12	-3%	25µM*
CCOC(=O)c1c(-c2ccc(C)cc2)csc1NC(=O)c1cc2ccccc2oc1=O	0%	-7%
COc1ccc(NCc2cc3cc4c(cc3n(CC(=O)Nc3ccc(C)c(C)c3)c2=O)OCO4)cc1	-3%	16µM*
O=C(OCc1nc2scc(-c3ccccc3)c2c(=O)[nH]1)c1cc([N+](=O)[O-])ccc1Cl	-4%	?
SMILES	Cruzain inh Det	Cruzain inh noDet
CCCC(=O)Nc1nnc(SCc2cc(=O)c3ccc(C)cc3[nH]2)s1	2%	-20%
CCCBr	4%	-7%
COc1cc(-c2nc(-c3ccc4c(c3)-c3ccccc3S4(=O)=O)c(-c3ccccc3)[nH]2)cc(OC)c1OC	-1%	-2%
O=C(CSc1nnnn1-c1ccccc1)Nc1ncc(Cc2ccccc2Cl)s1	-1%	11%
O=C(CSc1nc(-c2ccccc2)no1)N1CCN(c2ccc(F)cc2)CC1	2%	-3%
Cc1ccccc1Nc1c(-c2ccc(O)cc2)nc2c(C)cccn12	-12%	2%
COc1cc2c(cc1NC(=S)Nc1cccc(C)c1)oc1ccccc12	-3%	32µM*
COc1ccc(-n2c(=O)c(-c3ccccc3)nc3cnc(N4CCN(C)CC4)nc32)cc1	0%	-2%
CCc1ccc(NC(=O)c2ccc(Cn3nc(N4CCN(c5ccccc5)CC4)ccc3=O)o2)cc1	-15%	?
O=C(CCc1ccccc1)NC(NC(=S)Nc1cccc(Cl)c1)C(Cl)(Cl)Cl (configuration not stated)	-1%	7.9µM*
